Measurements as given in ChEMBL document CHEMBL3988442, “University of Dundee, Small-Polar-MMV Screening Library” (2021).

target: T1, Aspartate--tRNA(Asp/Asn) ligase (Mycobacterium tuberculosis (strain ATCC 25618 / H37Rv)) (UniProt P9WFW3); experiment: Assay for Asp RNA synthetase-1 from Mycobacterium tuberculosis; assay type: functional; parameters: scale not given: direction of the effect not stated beside the values; settings: 30 µM; further: in the data most compounds retested in dose-response had high values
T1 sequence (whole entry): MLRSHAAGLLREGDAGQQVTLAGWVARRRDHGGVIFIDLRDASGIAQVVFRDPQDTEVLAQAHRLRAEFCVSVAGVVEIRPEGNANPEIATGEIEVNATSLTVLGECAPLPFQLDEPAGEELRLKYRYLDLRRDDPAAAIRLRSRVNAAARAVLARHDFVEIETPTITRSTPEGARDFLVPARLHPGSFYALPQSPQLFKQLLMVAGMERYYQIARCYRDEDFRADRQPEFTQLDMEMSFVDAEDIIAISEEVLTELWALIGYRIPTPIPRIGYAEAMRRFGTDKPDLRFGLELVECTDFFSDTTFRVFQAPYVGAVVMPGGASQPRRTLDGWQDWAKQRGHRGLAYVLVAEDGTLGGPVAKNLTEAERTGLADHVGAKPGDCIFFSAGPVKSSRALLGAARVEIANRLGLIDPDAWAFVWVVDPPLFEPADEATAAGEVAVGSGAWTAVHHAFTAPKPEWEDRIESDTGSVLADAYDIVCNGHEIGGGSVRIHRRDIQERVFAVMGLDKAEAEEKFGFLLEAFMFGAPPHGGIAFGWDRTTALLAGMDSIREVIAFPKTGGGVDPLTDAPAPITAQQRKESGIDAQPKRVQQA

Row | Compound | Percent Effect [%]
1 | Cc1noc(C)c1CNCC1CCCN1c1cccnn1 (stereo not given) | 1.53
2 | CCn1ccnc1CN1CCN(Cc2ccc(C#N)cc2)CC1 | -0.278
3 | Cc1nc(CN2C(=O)CC[C@H]3[C@@H]2CCN3C(=O)c2ccsc2)cs1 | -4.11
4 | O=c1[nH]c2c(c(=O)n1C1CCCCC1)CCC2NCCc1ccccc1 (stereo not given) | -2.9
5 | c1ccc(CN2CCN(Cc3cscn3)CC2)cc1 | -2.48
6 | Cc1ccc(N2CC[C@H]3OCC[C@@]3(C(=O)NC(C)C)C2)nn1 | -2.66
7 | CNC(=O)[C@@H]1C[C@H]2CN(Cc3nccs3)C[C@H]2N1C | 1.25
8 | CCn1c(CN(C)C)nnc1C1CCN(Cc2ccccc2)CC1 | -0.862
9 | COc1ccc(C(=O)N2CCC(Nc3cccnn3)CC2)c(OC)c1 | -0.568
10 | CCOCCC(=O)N1CCCN(Cc2csc(CC)n2)CC1 | -0.742
11 | CCc1noc(C(C)N2CCC(C(=O)Nc3cnn(CC)c3)CC2)n1 (stereo not given) | -3.65
12 | CCN1C[C@@H]2[C@@H](OC)CCN(S(=O)(=O)c3ccccc3)[C@@H]2C1 | -4.66
13 | Cc1ccn2cc(C(=O)N3CCCC3c3c(C)nn(C)c3C)nc2c1 (stereo not given) | -1.79
14 | CCc1nccc(CN2CCCC(c3nn(C)c(=O)n3CC)C2)n1 (stereo not given) | 1.68
15 | Cc1noc([C@@H]2CCCN2C(=O)C2CCN(C(=O)C3CCC3)CC2)n1 | 6.9
16 | Cc1cc(C)c2nc(CN3CCOC(CCO)C3)cc(O)c2c1 (stereo not given) | -0.725
17 | Cc1sc(NC(=O)CN(C)S(C)(=O)=O)c(C#N)c1C | 1.76
18 | Cc1ccc(NC2CCN(C(=O)COc3cccnc3)CC2)nn1 | -4.47
19 | Fc1ccc(-c2nnc(CN3CCn4c(nnc4C4CC4)C3)o2)cc1 | 3.19
20 | CN(CCc1ccccn1)S(=O)(=O)N1CCCC1c1ccco1 (stereo not given) | 2.3

target: Shiga toxin 2 (Escherichia coli O157:H7) (UniProt P09385+P09386); experiment: E. coli 0.157:H7 Shiga Toxin SOP - stx2 screening assay; assay type: functional; parameters: scale not given: direction of the effect not stated beside the values; settings: 30 µM

Row | Compound | Percent Effect [%]
21 | COc1cccc(S(=O)(=O)NC(=O)COC2CCCC2)c1 | -4.79
22 | CCc1cc(NCC(O)CN2CCCCC2)n2ncnc2n1 (stereo not given) | -8.11
23 | O=C(NCCc1ccc(Cl)s1)NCc1nnc2n1CCC2 | 22.9
24 | Cc1noc(C(C)N2CCN(CCC(=O)N3CCCCC3)CC2)n1 (stereo not given) | 7.71
25 | COc1cccc(CN2CCN(c3ccc4nncn4n3)C(C)C2)c1 (stereo not given) | 14.8
26 | CC(C)=CCN1CCC(c2nccn2Cc2cscn2)CC1 | 22.8
27 | Nc1nccc(N2CCC(Cc3ccccc3Cl)(C(=O)O)CC2)n1 | -4.46
28 | N#Cc1ccc(OC2CCN(C(=O)c3ccc4c(c3)OCO4)CC2)nc1 | -32.6
29 | COc1cc(C(=O)N(Cc2ccc(F)cc2)C2CC2)cc2c1OCCO2 | -12.1
30 | CN1CCC(c2nnc(CN3CCC(O)CC3)n2C)CC1 | -2.24
31 | CCS(=O)(=O)N1C[C@H]2C[C@H](C(=O)N(C)C)[C@@H](C1)O2 | -5.91
32 | Cn1c(CN2CCN(CC3CC3)CC2)nnc1C1CCC1 | -37.5
33 | Cc1nc(CN2CCCC(CCc3ccc(F)cc3F)C2)c[nH]1 (stereo not given) | -3.15
34 | O=C(NCC1COCc2c(-c3cccnc3)nnn2C1)c1cccs1 (stereo not given) | -14.9
35 | COCCO[C@@H]1CCN(Cc2csc(C)n2)[C@H]1Cc1ccccc1 | 1.09
36 | CC(=O)N1CCCN(C(=O)NCCc2ccc(Cl)s2)CC1 | -19.8
37 | CC(C)c1nc(CN(C)C2CCN(CCNS(C)(=O)=O)C2)no1 (stereo not given) | -26.6
38 | CCc1nnc2n1CCN(C(=O)c1cnc3ccccc3n1)C2 | 0.361
39 | CN(C)c1ccc(CN(CCCn2ccnc2)Cc2c[nH]cn2)cc1 | -38.9
40 | Cc1c[nH]nc1C1CCCCN1C(=O)Cn1cc(Cl)cn1 (stereo not given) | 10.4

Row | Compound | Percent Effect [%]
41 | Cc1noc(C)c1CNCC1CCCN1c1cccnn1 (stereo not given) | 5.13
42 | CCn1ccnc1CN1CCN(Cc2ccc(C#N)cc2)CC1 | -29.2
43 | Cc1nc(CN2C(=O)CC[C@H]3[C@@H]2CCN3C(=O)c2ccsc2)cs1 | -2.73
44 | O=c1[nH]c2c(c(=O)n1C1CCCCC1)CCC2NCCc1ccccc1 (stereo not given) | 3.31
45 | c1ccc(CN2CCN(Cc3cscn3)CC2)cc1 | 3.98
46 | Cc1ccc(N2CC[C@H]3OCC[C@@]3(C(=O)NC(C)C)C2)nn1 | 7.17
47 | CNC(=O)[C@@H]1C[C@H]2CN(Cc3nccs3)C[C@H]2N1C | -17
48 | CCn1c(CN(C)C)nnc1C1CCN(Cc2ccccc2)CC1 | -23.5
49 | COc1ccc(C(=O)N2CCC(Nc3cccnn3)CC2)c(OC)c1 | 8.84
50 | CCOCCC(=O)N1CCCN(Cc2csc(CC)n2)CC1 | -4.81
51 | CCc1noc(C(C)N2CCC(C(=O)Nc3cnn(CC)c3)CC2)n1 (stereo not given) | -12.4
52 | CCN1C[C@@H]2[C@@H](OC)CCN(S(=O)(=O)c3ccccc3)[C@@H]2C1 | -20.4
53 | Cc1ccn2cc(C(=O)N3CCCC3c3c(C)nn(C)c3C)nc2c1 (stereo not given) | -1.23
54 | CCc1nccc(CN2CCCC(c3nn(C)c(=O)n3CC)C2)n1 (stereo not given) | 10.8
55 | Cc1noc([C@@H]2CCCN2C(=O)C2CCN(C(=O)C3CCC3)CC2)n1 | -35.4
56 | Cc1cc(C)c2nc(CN3CCOC(CCO)C3)cc(O)c2c1 (stereo not given) | -15.7
57 | Cc1sc(NC(=O)CN(C)S(C)(=O)=O)c(C#N)c1C | -4.6
58 | Cc1ccc(NC2CCN(C(=O)COc3cccnc3)CC2)nn1 | -129
59 | Fc1ccc(-c2nnc(CN3CCn4c(nnc4C4CC4)C3)o2)cc1 | -26.1
60 | CN(CCc1ccccn1)S(=O)(=O)N1CCCC1c1ccco1 (stereo not given) | 32.1
